According to PubChem BioAssay (EPA / NIEHS):
Active and inactive are the calls of the source. How the source made its calls: active means hit-call score of the fitted dose curve at least 0.9, where 1 is the maximum; inactive means score below 0.9.

Tests used:
Settings in all cases: mRNA level, 48 h; actives raise or lower the signal
[1] = read-out: Fatty Acid-Binding Protein 1 (FABP1), FABP1 (gene 2168); test: LTEA_HepaRG_FABP1: Life Technologies and Expression Analysis (LTEA) Assay for Fatty Acid-Binding Protein 1 (FABP1) using HepaRG (AID 2283494)
Method: (§1) LTEA_HepaRG is a cell based, multiplexed-readout assay that uses HepaRG, a human liver cell line, with measurements taken at 48 hours after chemical dosing on a 96-well plate.LTEA_HepaRG_FABP1 is one of 102 assay component(s) measured in the LTEA HepaRG cell culture assay. It is a marker of Steatosis.Data from the assay component LTEA_HepaRG_FABP1 was analyzed into 1 endpoint. This assay endpoint, LTEA_HepaRG_FABP1, was analyzed with bidirectional fitting relative to DMSO as the negative control and baseline of activity. Using a type of inducible reporter, measures of mRNA induction for gain or loss-of-signal activity can be used to understand regulation of transcription factor activity. To generalize the intended target to other relatable targets, this assay endpoint is annotated to the transporter intended target family, where the subfamily is fatty acid carrier protein.
(§2) A total of 1060 chemcials from the ToxCast library were tested in eight-point concentration-response experiments. Cell culture and cytotoxicity assays were conducted at Thermo Fisher Scientific's Custom Services facility (Madison, WI). […] Fluidigm's 96.96 Dynamic ArrayTM (Fluidigm, Amsterdam, the Netherlands) technology was used for gene expression analyses by quantitative reverse transcription polymerase chain reaction (qRT-PCR, performed by Quintiles/Expression Analysis, Durham, NC)89. […]

[2] = read-out: Cytochrome P450 4A22 (Homo sapiens) (UniProt Q5TCH4); test: LTEA_HepaRG_CYP4A22: Life Technologies and Expression Analysis (LTEA) Assay for Cytochrome P450 4A22 (CYP4A22) using HepaRG (AID 2283495)
How it was run: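 HepaRG, 48 h post-plating -> serum-free induction medium; dosed 48 h, duplicate, 8 conc. (100 uM top, half-log), 0.5% DMSO. Readout: CYP4A22 mRNA by qRT-PCR, ACTB/GAPDH/POLR2A normalization; gain/loss fit relative to DMSO.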

[3] = read-out: Cytochrome P450 7A1 (Homo sapiens) (UniProt P22680); test: LTEA_HepaRG_CYP7A1: Life Technologies and Expression Analysis (LTEA) Assay for Cytochrome P450 7A1 (CYP7A1) using HepaRG (AID 2283496)
How it was run: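 HepaRG cells plated 48 h, then switched to serum-free induction medium and exposed in duplicate for 48 h to 8-point half-log series from 100 uM in 0.5% DMSO. CYP7A1 mRNA by qRT-PCR (TaqMan), normalized to ACTB/GAPDH/POLR2A; bidirectional fit versus DMSO.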

[4] = read-out: Glutathione S-Transferase (GSTA2), GSTA2 (gene 2939); test: LTEA_HepaRG_GSTA2: Life Technologies and Expression Analysis (LTEA) Assay for Glutathione S-Transferase (GSTA2) using HepaRG (AID 2283497)
How it was run: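 HepaRG, 48 h dosing, 8-pt half-log CRC from 100 uM, 0.5% DMSO vehicle, n=2; RNA → Fluidigm TaqMan qRT-PCR; GSTA2 vs ACTB/GAPDH/POLR2A; gain/loss fit vs DMSO.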

[5] = read-out: Glutamate-cysteine ligase catalytic (GCLC), GCLC (gene 2729); test: LTEA_HepaRG_GCLC: Life Technologies and Expression Analysis (LTEA) Assay for Glutamate-cysteine ligase catalytic (GCLC) using HepaRG (AID 2283498)
How it was run: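 Read-out is GCLC transcript level by Fluidigm-based TaqMan qRT-PCR, normalized to three housekeeping genes and fitted in both directions relative to 0.5% DMSO. Human HepaRG cells received chemicals for 48 h, up to 100 uM.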

[6] = read-out: growth arrest and DNA damage 45 (GADD45G), GADD45G (gene 10912); test: LTEA_HepaRG_GADD45G: Life Technologies and Expression Analysis (LTEA) Assay for growth arrest and DNA damage 45 (GADD45G) using HepaRG (AID 2283499)
Method: as §1, with “plate.LTEA_HepaRG_GADD45G” for “plate.LTEA_HepaRG_FABP1”, “Cell proliferation, survival, death.Data” for “Steatosis.Data”, “LTEA_HepaRG_GADD45G” for “LTEA_HepaRG_FABP1”, “LTEA_HepaRG_GADD45G,” for “LTEA_HepaRG_FABP1,”, “mutagenicity response” for “transporter”, “Cell proliferation, survival, death.” for “fatty acid carrier protein.”
A total of 1060 chemcials from the ToxCast library were tested in eight-point concentration-response experiments. […] Fluidigm's 96.96 Dynamic ArrayTM (Fluidigm, Amsterdam, the Netherlands) technology was used for gene expression analyses by quantitative reverse transcription polymerase chain reaction (qRT-PCR, performed by Quintiles/Expression Analysis, Durham, NC)89. […]

[7] = read-out: Glutamate-cysteine ligase regulatory (GCLM), GCLM (gene 2730); test: LTEA_HepaRG_GCLM: Life Technologies and Expression Analysis (LTEA) Assay for Glutamate-cysteine ligase regulatory (GCLM) using HepaRG (AID 2283500)
How it was run: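 Differentiated HepaRG cells exposed 48 h in serum-free induction medium to eight half-log concentrations up to 100 uM (0.5% DMSO). GCLM mRNA by TaqMan qRT-PCR, normalized to ACTB, GAPDH and POLR2A; bidirectional fit versus DMSO.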

[8] = read-out: Glutathione S-transferase M3 (GSTM3), GSTM3 (gene 2947); test: LTEA_HepaRG_GSTM3: Life Technologies and Expression Analysis (LTEA) Assay for Glutathione S-transferase M3 (GSTM3) using HepaRG (AID 2283501)
Method: as §1, with “plate.LTEA_HepaRG_GSTM3” for “plate.LTEA_HepaRG_FABP1”, “Oxidative Stress.Data” for “Steatosis.Data”, “LTEA_HepaRG_GSTM3” for “LTEA_HepaRG_FABP1”, “LTEA_HepaRG_GSTM3,” for “LTEA_HepaRG_FABP1,”, “transferase” for “transporter”, “alkyl and aryl transferase.” for “fatty acid carrier protein.”
as §2

[9] = read-out: Heat shock 70 kDa protein 1 (HSPA1A), gene 3303; test: LTEA_HepaRG_HSPA1A: Life Technologies and Expression Analysis (LTEA) Assay for Heat shock 70 kDa protein 1 (HSPA1A) using HepaRG (AID 2283502)
How it was run: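 Human HepaRG cells in serum-free induction medium were exposed in duplicate for 48 h to 8 half-log concentrations, highest 100 uM, in 0.5% DMSO. HSPA1A mRNA read by TaqMan qRT-PCR, normalized to ACTB, GAPDH, POLR2A, fitted bidirectionally against DMSO.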

[10] = read-out: Hypoxia-inducible factor 1-alpha (Homo sapiens) (UniProt Q16665); test: LTEA_HepaRG_HIF1A: Life Technologies and Expression Analysis (LTEA) Assay for Hypoxia-inducible factor 1 (HIF1A) Trancription factor using HepaRG (AID 2283503)
Method: as §1, with “plate.LTEA_HepaRG_HIF1A” for “plate.LTEA_HepaRG_FABP1”, “Cell proliferation, survival, death.Data” for “Steatosis.Data”, “LTEA_HepaRG_HIF1A” for “LTEA_HepaRG_FABP1”, “LTEA_HepaRG_HIF1A,” for “LTEA_HepaRG_FABP1,”, “dna binding” for “transporter”, “basic helix-loop-helix” for “fatty acid carrier”
as §2

Measured: outcome

Sequence of Hypoxia-inducible factor 1-alpha (Homo sapiens) (Q16665 whole entry, looked up): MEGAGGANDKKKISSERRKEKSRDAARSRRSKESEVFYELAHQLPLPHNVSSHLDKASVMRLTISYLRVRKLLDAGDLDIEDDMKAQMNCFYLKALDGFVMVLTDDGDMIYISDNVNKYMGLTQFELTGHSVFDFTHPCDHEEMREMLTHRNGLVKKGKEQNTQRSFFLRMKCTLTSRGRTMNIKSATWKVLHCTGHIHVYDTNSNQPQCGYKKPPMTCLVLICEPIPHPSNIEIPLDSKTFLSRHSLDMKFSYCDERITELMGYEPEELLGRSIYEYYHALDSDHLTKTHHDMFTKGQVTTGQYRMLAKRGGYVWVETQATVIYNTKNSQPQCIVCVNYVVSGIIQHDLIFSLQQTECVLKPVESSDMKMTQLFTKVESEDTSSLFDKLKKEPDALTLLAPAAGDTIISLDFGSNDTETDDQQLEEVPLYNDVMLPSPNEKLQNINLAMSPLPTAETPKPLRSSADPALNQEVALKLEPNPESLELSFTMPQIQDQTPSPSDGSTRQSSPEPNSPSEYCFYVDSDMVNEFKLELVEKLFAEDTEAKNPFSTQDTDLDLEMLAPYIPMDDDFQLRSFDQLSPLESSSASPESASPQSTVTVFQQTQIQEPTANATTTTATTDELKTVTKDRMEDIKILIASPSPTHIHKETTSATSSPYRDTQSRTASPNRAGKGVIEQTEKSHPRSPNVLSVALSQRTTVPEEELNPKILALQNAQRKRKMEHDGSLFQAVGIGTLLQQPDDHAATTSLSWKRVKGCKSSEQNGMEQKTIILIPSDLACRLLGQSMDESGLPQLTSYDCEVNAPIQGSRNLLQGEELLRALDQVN

O=C(O)c1ccc([N+](=O)[O-])cc1
inactive: all assays above
